The text below walks through data of PubChem BioAssay.

The source made the active and inactive calls.

One assay concerns the target Albumin (Bos taurus) (UniProt P02769). The experiment in a line: compounds binding labelled BSA control protein – biochemical, small-molecule microarray, Alexa647 label, 635/667 nm fluorescence, artefact control for SMM control protein annotation, profiling panel (AID 1118).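 Further: score merges 667 nm emission intensity and signal-to-noise per printed compound spot.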 The conditions noted are these: BSA-A647 binding, fluorescence 635 nm, higher = more signal.
A short description of assay [1]: probe aXIP binding to arrayed compounds – biochemical, NeuroSMM set, 635/667 nm fluorescence, primary screen (AID 1119).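 Further: probe is the protein aXip251-270 applied at 1 µg/mL to compound-printed slides; binding of probe to printed compounds measured as 667 nm fluorescence plus signal to noise.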 The conditions noted are these: small-molecule microarray, higher = more signal, called active from +8 up or from −8 down.
Assay [2] is described as follows: probe aNOTCH3 binding on compound microarray – biochemical, small-molecule microarray, 635/667 nm fluorescence, primary screen (AID 1120).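 Further: probe is a biotin-tagged antibody raised against NOTCH3 rather than NOTCH3 protein; score merges spot fluorescence near 667 nm with spot signal to noise.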 The conditions noted are these: higher = more signal.
The nature of assay [3]: probe aNOTCH2 binding on compound microarray – biochemical, small-molecule microarray, 635/667 nm fluorescence, primary screen (AID 1121).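 Further: score merges feature fluorescence read at 667 nm with its signal to noise.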 The conditions noted are these: higher = more signal.
The target of assay [4] is Carbonic anhydrase 2 (Homo sapiens) (UniProt P00918). The experiment in a line: compounds binding carbonic anhydrase 2 – biochemical, small-molecule microarray, Alexa647-labelled CAII, profiling panel (AID 1122). The conditions noted are these: CAII-A647 binding fluorescence, higher = more signal.
Assay [5] is described as follows: COS7 lysate on small-molecule microarray, probe aHis, 635 nm (AID 1123).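 Further: z-score combines 667nm fluorescence intensity with signal-to-noise per printed compound spot.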 The conditions noted are these: COS7 cell lysate, fluorescence, higher = more signal.
The nature of assay [6]: probe aLAP1 signal on lysate-treated microarray – cell lysate, small-molecule microarray, COS7 lysate, primary screen (AID 1124).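 Further: lysate comes from COS7 cells expressing LAP1 and is applied at 0.3 µg/mL; score merges spot fluorescence near 667 nm with signal-to-noise over triplicate slides.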 The conditions noted are these: probe aLAP1, fluorescence, higher = more signal.
The next assay has as its system Sam68 (KHDRBS1). Briefly: compounds binding KHDRBS1 protein – biochemical, small-molecule microarray, 635 nm fluorescence, primary screen (AID 1125).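 Further: score merges 667 nm channel intensity with signal to noise over triplicate slides.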 The conditions noted are these: higher = more signal.
In assay [7] the test system is Chordin-like protein 2 (CHRDL2). Briefly: compounds binding chordin-like 2 – biochemical, small-molecule microarray, 635 nm fluorescence, primary screen (AID 1126).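 Further: printed compound slides probed with Chrdl2 protein at 4 µg/mL for 1 h at 4 C; score merges 667 nm emission intensity with signal to noise over three replicate slides.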 The conditions noted are these: fluorescence 635 nm, higher = more signal.
Assay [8] has as its target Concanavalin-A (Canavalia ensiformis) (UniProt P02866). The experiment in a line: compounds binding concanavalin A lectin – biochemical, small-molecule microarray, Alexa647 label, 635 nm, artefact control for SMM control protein annotation, primary screen (AID 1127).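 Further: z combines 667 nm emission intensity with signal-to-noise across three replicate slides.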 The conditions noted are these: ConA-A647 binding fluorescence, higher = more signal.
Assay [9] in a line: compounds binding Alexa647 anti-His antibody – biochemical, small-molecule microarray, 635 nm fluorescence, artefact control for SMM control protein annotation, primary screen (AID 1128).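 Further: score merges feature fluorescence with signal-to-noise for each printed compound spot.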 The conditions noted are these: higher = more signal.
Assay [10] deals with Human papillomavirus type 1a E7 protein (residues 1-88). The experiment in a line: HPV1a E7 small-molecule binders, primary screen, biochemical, small-molecule microarray, residues 1-88, 635 nm (AID 1129). The conditions noted are these: small-molecule microarray binding, fluorescence 635 nm; higher = more signal.
Assay [11] concerns the target Focal adhesion kinase 1 (Homo sapiens) (UniProt Q05397). Briefly: PTK2 protein binding on printed compound slides – biochemical, small-molecule microarray, 635/667 nm fluorescence, BSA, DTT, primary screen (AID 1130).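 Further: composite of spot emission at 667 nm and signal to noise over triplicate slides.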 The conditions noted are these: 635 nm fluorescence, higher = more signal.
Assay [12] relates to Fibrinogen (Alexa647-labelled). Briefly: Alexa647-fibrinogen binding to printed small molecules – biochemical, small-molecule microarray, 635/667 nm fluorescence, artefact control for SMM control-protein annotation, profiling panel (AID 1131).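 Further: z-score merges 667 nm fluorescence with per-spot signal-to-noise over triplicate slides.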 The conditions noted are these: fibrinogen-A647 binding fluorescence, higher = more signal.
Assay [13] has as its target Follistatin (Homo sapiens) (UniProt P19883). The experiment in a line: FST protein binding to printed compounds – biochemical, small-molecule microarray, 635/667 nm fluorescence, primary screen (AID 1132). The conditions noted are these: 635 nm fluorescence, higher = more signal.
Assay [14] deals with Fibroblast growth factor 2 (Homo sapiens) (UniProt P09038). The experiment in a line: basic fibroblast growth factor binding to printed compounds – biochemical, small-molecule microarray, 635/667 nm fluorescence, primary screen (AID 1133). The conditions noted are these: FGF2, fluorescence 635/667, higher = more signal.
Assay [15] is described as follows: JC-1 mitochondrial potential readout, lung cancer cells – cell-based, A549, JC-1 fluorescence, basal, 24 h, 100 nL, profiling panel (AID 1138).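 Further: A549 lung adenocarcinoma cells under basal conditions with no added stimulus; test concentration not given here.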 The conditions noted are these: higher = more signal.
The next assay concerns Lefty1. The experiment in a line: Lefty1 protein binding to printed compounds – biochemical, small-molecule microarray, 635/667 nm fluorescence, primary screen (AID 1139). The conditions noted are these: fluorescence 635/667, higher = more signal.
The subject of assay [16] is wheat germ agglutinin (Triticum aestivum), Alexa647-labelled. The experiment in a line: Alexa647-WGA lectin binding to printed small molecules – biochemical, small-molecule microarray, 635/667 nm fluorescence, artefact control for SMM control-protein annotation, profiling panel (AID 1140).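 Further: score merges 667 nm feature emission with signal to noise over triplicate slides.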 The conditions noted are these: WGA-A647 binding, 635 nm fluorescence, higher = more signal.

The target in assay [17] is Luciferin 4-monooxygenase (Photinus pyralis) (UniProt P08659). Briefly: inhibition of purified Photinus pyralis luciferase – biochemical, luminescence, purified enzyme, 2006 set, primary screen (AID 1141).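 Further: cell-free assay with purified firefly luciferase at 100 ng per well in PBS; test concentration not given here.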 The conditions noted are these: purified firefly luciferase, SteadyGlo luminescence, 30 min; higher = more signal, called active from +8 up or from −8 down.
Sequence of Luciferin 4-monooxygenase (Photinus pyralis) (P08659 whole entry, looked up): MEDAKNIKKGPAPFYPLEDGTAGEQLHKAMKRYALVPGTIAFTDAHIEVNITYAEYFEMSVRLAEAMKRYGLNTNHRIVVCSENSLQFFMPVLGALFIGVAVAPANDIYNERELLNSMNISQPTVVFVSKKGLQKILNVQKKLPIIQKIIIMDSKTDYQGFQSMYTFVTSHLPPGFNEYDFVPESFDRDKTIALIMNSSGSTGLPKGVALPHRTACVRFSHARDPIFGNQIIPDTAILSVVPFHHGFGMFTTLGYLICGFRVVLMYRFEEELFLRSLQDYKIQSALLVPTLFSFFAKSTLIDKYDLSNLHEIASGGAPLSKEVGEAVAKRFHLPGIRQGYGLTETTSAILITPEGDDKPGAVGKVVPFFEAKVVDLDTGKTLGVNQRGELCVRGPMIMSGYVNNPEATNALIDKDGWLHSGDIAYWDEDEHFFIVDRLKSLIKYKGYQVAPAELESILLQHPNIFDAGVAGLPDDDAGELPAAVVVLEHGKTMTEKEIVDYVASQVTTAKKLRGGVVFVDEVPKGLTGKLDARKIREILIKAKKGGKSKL

Sequence of Fibroblast growth factor 2 (Homo sapiens) (P09038 whole entry, looked up): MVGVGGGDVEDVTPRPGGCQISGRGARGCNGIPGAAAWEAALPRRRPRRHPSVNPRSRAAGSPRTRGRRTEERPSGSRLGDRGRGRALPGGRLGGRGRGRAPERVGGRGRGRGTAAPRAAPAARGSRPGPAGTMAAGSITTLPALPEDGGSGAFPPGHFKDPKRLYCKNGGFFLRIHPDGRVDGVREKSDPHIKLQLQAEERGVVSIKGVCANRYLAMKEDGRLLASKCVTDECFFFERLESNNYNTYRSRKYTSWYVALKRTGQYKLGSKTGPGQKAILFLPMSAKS
Sequence of Concanavalin-A (Canavalia ensiformis) (P02866 whole entry, looked up): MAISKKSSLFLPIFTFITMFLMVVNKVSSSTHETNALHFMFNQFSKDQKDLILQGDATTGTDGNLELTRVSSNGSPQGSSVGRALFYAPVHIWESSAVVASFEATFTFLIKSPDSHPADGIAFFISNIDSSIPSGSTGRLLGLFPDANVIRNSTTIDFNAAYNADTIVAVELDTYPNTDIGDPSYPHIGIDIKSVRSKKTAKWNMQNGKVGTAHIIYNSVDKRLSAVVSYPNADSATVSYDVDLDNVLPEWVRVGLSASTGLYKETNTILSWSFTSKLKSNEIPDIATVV
Sequence of Follistatin (Homo sapiens) (P19883 whole entry, looked up): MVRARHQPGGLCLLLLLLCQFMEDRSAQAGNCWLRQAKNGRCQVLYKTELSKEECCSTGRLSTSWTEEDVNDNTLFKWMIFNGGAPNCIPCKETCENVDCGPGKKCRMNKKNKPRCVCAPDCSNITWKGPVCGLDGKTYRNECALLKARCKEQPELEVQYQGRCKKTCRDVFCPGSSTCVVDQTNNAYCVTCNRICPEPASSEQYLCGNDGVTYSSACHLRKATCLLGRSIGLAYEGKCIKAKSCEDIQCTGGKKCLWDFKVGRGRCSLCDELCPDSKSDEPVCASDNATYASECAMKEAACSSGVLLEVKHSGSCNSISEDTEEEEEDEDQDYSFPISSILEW
Sequence of Focal adhesion kinase 1 (Homo sapiens) (Q05397 whole entry, looked up): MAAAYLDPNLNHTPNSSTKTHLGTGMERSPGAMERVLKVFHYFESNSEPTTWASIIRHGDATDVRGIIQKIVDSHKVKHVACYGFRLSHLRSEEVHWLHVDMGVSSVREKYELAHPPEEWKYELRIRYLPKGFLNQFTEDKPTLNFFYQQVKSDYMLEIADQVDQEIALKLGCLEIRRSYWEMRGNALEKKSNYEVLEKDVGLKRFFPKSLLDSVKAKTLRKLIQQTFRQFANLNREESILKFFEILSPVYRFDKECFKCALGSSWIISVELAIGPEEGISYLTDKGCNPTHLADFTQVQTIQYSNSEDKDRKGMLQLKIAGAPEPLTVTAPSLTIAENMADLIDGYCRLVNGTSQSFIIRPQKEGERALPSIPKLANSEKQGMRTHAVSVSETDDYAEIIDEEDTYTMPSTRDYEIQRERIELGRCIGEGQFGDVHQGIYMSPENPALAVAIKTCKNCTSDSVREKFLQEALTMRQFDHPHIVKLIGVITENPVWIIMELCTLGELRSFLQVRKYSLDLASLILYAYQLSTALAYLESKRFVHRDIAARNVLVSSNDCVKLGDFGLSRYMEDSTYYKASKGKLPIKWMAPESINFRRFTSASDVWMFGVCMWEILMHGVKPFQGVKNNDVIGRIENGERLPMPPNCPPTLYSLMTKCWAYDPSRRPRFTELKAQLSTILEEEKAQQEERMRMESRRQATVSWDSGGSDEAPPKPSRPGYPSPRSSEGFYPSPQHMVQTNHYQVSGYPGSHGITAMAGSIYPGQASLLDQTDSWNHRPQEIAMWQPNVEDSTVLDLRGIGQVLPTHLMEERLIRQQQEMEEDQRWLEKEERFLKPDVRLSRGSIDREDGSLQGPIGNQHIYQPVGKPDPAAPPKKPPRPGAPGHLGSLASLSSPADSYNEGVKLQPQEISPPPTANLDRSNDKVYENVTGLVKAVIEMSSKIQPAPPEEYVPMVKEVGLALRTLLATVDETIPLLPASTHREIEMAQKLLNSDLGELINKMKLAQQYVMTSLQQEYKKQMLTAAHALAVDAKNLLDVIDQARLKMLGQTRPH
Sequence of Albumin (Bos taurus) (P02769 whole entry, looked up): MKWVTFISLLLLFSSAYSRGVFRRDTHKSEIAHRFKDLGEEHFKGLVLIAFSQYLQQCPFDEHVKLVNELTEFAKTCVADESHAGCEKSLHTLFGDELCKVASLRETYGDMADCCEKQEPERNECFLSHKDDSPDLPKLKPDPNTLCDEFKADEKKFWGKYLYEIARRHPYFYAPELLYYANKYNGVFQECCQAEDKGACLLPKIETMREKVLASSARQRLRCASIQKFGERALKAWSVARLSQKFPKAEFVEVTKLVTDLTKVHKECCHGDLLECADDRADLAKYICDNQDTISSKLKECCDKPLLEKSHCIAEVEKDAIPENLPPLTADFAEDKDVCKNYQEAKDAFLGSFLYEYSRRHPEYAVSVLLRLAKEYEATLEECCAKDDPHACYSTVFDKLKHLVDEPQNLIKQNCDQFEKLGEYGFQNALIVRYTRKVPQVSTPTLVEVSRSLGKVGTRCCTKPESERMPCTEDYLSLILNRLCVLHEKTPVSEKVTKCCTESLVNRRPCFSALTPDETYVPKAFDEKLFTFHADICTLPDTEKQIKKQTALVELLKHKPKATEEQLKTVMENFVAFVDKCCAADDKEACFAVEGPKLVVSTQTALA

With `COc1cc2c(cc1OC)CN(C(=O)[C@@H]1[C@H]3C(=O)O[C@H](c4ccccc4)[C@H](c4ccccc4)N3[C@H](c3ccccc3OCCO)[C@@]13C(=O)Nc1ccc(C#CCCO)cc13)CC2`, the composite z-score was 0.641 with Albumin (Bos taurus); 0.0556 in assay [2]; -0.0878 in assay [3]; 0.402 in assay [4]; 1.88 in [5]; 0.681 in assay [6]. Also, the composite z-score stood at 1.29 in the assay with Sam68 (KHDRBS1); 0.352 in assay [7]; 1.14 in assay [8]; 1.94 in assay [9]; 1.15 in assay [10]; 0.222 in [11]. For the same compound, the composite z-score is 0.966 in assay [12]; 1.27 in [13]; 0.409 in assay [14]; 0.904 in the assay on Lefty1; 0.988 in [16]. Besides, the composite Z-score in assay [1] was 0.252 (inactive). In addition, the z-score in [15] is -0.426; in assay [17] it was -0.785 (inactive).

For `COC(=O)C(CC#Cc1ccc2c(c1)[C@]1(C(=O)N2)[C@H](c2ccc(OCCO)cc2)N2[C@H](c3ccccc3)[C@H](c3ccccc3)OC(=O)[C@H]2[C@@H]1C(=O)Nc1nc2ccccc2s1)C(=O)OC`, the composite z-score was 0.959 with Albumin (Bos taurus); 0.0038 in [2]; -0.183 in [3]; 0.546 in assay [4]; 2.4 in assay [5]; -0.065 in assay [6]. Moreover, the composite z-score with Sam68 (KHDRBS1) was 1.31; in assay [7] it was 0.326; in assay [8] it was 1.16; in assay [9], 1.6; in [10] it was 1.23; in [11], 0.633. The composite z-score amounted to 0.998 in assay [12]; 0.989 in assay [13]; 0.408 in [14]; 0.417 with Lefty1; 0.638 in [16]. Besides, the composite Z-score in assay [1] was -0.0045 (inactive). For the same compound, the z-score was -2.05 in [15] and -0.877 (inactive) in [17].

For `COc1ccc([Si](C)(C)[C@@H]2[C@@H](CC(=O)N3CCC[C@H]3CO)O[C@]3(C(=O)N(c4ccccc4)c4ccccc43)[C@H]2C)cc1`, the composite z-score is 0.569 with Albumin (Bos taurus); -0.0377 in [2]; -0.147 in assay [3]; 0.575 in assay [4]; 1.12 in [5]; 0.237 in assay [6]. In addition, the composite z-score turned out to be 1.3 in the assay with Sam68 (KHDRBS1); 0.553 in assay [7]; 0.894 in assay [8]; 0.806 in assay [9]; 1.22 in [10]; 0.472 in [11]. Moreover, the composite z-score is 0.94 in [12]; 1.1 in [13]; 0.642 in [14]; 1.01 in the assay on Lefty1; 0.2 in [16]. Further, the composite Z-score in [1] is 0.723 (inactive). Also, the z-score in assay [15] was -0.228; in assay [17], 0.659 (inactive).

For the compound `C=C(COC)/C(=C/C[C@@H](OC(=O)c1ccncc1)c1ccc(CO)o1)c1cc(C(=O)OC)ccc1OC`, the composite z-score with Albumin (Bos taurus) is 0.0436; in [2], 0.0979; in assay [3], -0.104; in assay [4] it was 0.482; in assay [5], 0.641; in [6], 1.46. Besides, the composite z-score in the assay with Sam68 (KHDRBS1) was 1.31; in assay [7] it was 1.1; in assay [8] it was 1.14; in assay [9] it was 0.68; in assay [10], 1.24; in assay [11], 0.987. Also, the composite z-score in [12] was found to be 0.933; in assay [13], 1.46; in assay [14] it was 1.92; in the assay on Lefty1, 1.64; in assay [16] it was 0.707. Also, the composite Z-score in assay [1] is -0.0882 (inactive). For the same compound, the z-score in assay [15] was 0.526; in assay [17], -1.83 (inactive).

Regarding `CC(C)[Si]1(C(C)C)O[C@@H](c2ccccc2)c2cc(-c3ccc(-c4ccc(Cl)c(Cl)c4)o3)nc(-c3ccccc3)c21`, the composite z-score was 0.473 in the assay with Albumin (Bos taurus); -0.0918 in assay [2]; -0.133 in [3]; 0.233 in assay [4]; 0.308 in assay [5]; 0.0588 in assay [6]. The composite z-score in the assay with Sam68 (KHDRBS1) was 0.278; in assay [7], -0.432; in [8] it was 0.989; in [9] it was 2.46; in assay [10], 0.361; in assay [11], -0.289. Moreover, the composite z-score in assay [12] was 0.291; in assay [13], -0.139; in [14], 0.0622; in the assay with Lefty1, -0.0995; in assay [16], 0.533. Also, the composite Z-score in assay [1] is -0.0194 (inactive). The z-score is -0.133 in [15] and -0.266 (inactive) in assay [17].

As for `OCCCC1=CC(c2cccs2)N(Cc2cc3c(cc2Br)OCO3)CC1` (stereo not given), the composite z-score with Albumin (Bos taurus) is 0.252; in assay [2], -0.0044; in assay [3] it was -0.147; in assay [4], 0.509; in [5], 0.713; in [6] it was 0.242. The composite z-score in the assay with Sam68 (KHDRBS1) was 0.242; in [7], -0.0561; in assay [8], 0.795; in assay [9], 0.992; in [10] it was 0.213; in assay [11], 0.585. In addition, the composite z-score in [12] stood at 0.772; in [13], 0.333; in assay [14], 0.076; in the assay with Lefty1, 0.433; in assay [16], 0.929. The composite Z-score in assay [1] is 0.027 (inactive). For the same compound, the z-score in assay [15] is 1.39; in [17], -0.0407 (inactive).
